Calls of active or inactive are those of the source.

The nature of assay [1]: resazurin metabolic signal in HepG2 cells – cell-based, resazurin fluorescence, 24 h, PK04 Diversity Set, profiling panel (AID 1172). Note: test concentration not given here. The conditions noted are these: HepG2 viability, higher = more signal. On the technique in general: Alamar Blue is a resazurin reagent that responds to reducing activity.
The nature of assay [2]: budding yeast growth changes without added modifier – OD600, strain BY4716, 24 h, basal condition, primary screen (AID 1173). The conditions noted are these: S. cerevisiae BY4716 growth, OD600, 24 h; higher = more signal, called active from +8 up or from −8 down.
Assay [3] can be described thus: viability profiling in MM1S myeloma cells – cell-based, resazurin fluorescence, basal, 24 h, PK04 Diversity Set, profiling panel (AID 1174).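 Note: MM1S multiple myeloma cell line; test concentration not given here.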 Conditions: higher = more signal, called active from +8 up or from −8 down.
Assay [4] addresses Dihydroorotate dehydrogenase (quinone), mitochondrial (Plasmodium falciparum (isolate 3D7)) (UniProt Q08210). The experiment in a line: inhibition of P. falciparum DHODH – biochemical, C-terminal His tag, absorbance 600 nm, primary screen (AID 1175).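 Note: recombinant parasite enzyme with a five histidine tag at its C terminus; test concentration not given here.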 Conditions: PfDHODH enzyme, DCIP absorbance 600 nm; higher = more signal, called active from +8 up or from −8 down.
Assay [5] in a line: growth modulation of vineyard yeast isolate – strain RM11-1a, OD600, basal, 24 h, primary screen (AID 1177).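 Note: cultures grown under basal conditions with no added stressor; test concentration not given here.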 The conditions noted are these: S. cerevisiae RM11-1a growth, OD600, 24 h; higher = more signal, called active from +8 up or from −8 down.
Assay [6] can be described thus: growth of efflux-deficient E. coli DRC39 – strain DRC39, OD650, 24 h, E. coli filamentation inducers, primary screen (AID 1178).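 Note: growth measured as culture turbidity by optical density at 650 nm; test concentration not given here.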 The conditions noted are these: E. coli DRC39 acrAB, higher = more signal, called active from +8 up or from −8 down.
Assay [7] is described as follows: growth of efflux-deficient E. coli DRC39 – strain DRC39, OD650, 48 h, E. coli filamentation inducers, primary screen (AID 1179).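 Note: screen aims at cell division blockers that make cells filament.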 Conditions: E. coli DRC39 delta-acrAB growth, higher = more signal, called active from +8 up or from −8 down.
Assay [8] is described as follows: viability profiling in RPMI8226 myeloma cells – cell-based, resazurin fluorescence, basal, 24 h, PK04 Diversity Set, profiling panel (AID 1180).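 Note: RPMI8826 multiple myeloma cell line at 5000 cells per well; test concentration not given here.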 Conditions: higher = more signal.
Assay [9] addresses E3 ubiquitin-protein ligase XIAP (Homo sapiens) (UniProt P98170). The experiment in a line: small molecules binding XIAP protein – biophysical, small-molecule microarray, fluorescence 635 nm, primary screen (AID 1181).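 Note: score merges 667 nm emission and signal to noise over triplicate slides.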 The conditions noted are these: higher = more signal.

Dihydroorotate dehydrogenase (quinone), mitochondrial (Plasmodium falciparum (isolate 3D7)), sequence (Q08210 whole entry, looked up): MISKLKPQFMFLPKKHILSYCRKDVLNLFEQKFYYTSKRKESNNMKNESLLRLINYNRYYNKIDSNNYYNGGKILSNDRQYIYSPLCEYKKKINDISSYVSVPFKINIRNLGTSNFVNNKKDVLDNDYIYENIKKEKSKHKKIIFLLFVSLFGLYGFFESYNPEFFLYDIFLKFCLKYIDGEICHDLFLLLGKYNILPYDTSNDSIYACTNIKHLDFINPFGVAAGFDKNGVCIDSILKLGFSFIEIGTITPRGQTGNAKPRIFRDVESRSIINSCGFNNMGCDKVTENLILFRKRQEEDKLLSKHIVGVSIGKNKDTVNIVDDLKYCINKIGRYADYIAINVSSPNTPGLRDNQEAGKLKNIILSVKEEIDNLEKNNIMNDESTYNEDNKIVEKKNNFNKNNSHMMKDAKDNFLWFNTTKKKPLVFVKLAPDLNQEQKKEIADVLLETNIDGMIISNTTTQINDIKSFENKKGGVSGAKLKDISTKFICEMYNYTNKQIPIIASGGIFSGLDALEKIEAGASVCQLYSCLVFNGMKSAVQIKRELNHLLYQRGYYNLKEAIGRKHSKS
E3 ubiquitin-protein ligase XIAP (Homo sapiens), sequence (P98170 whole entry, looked up): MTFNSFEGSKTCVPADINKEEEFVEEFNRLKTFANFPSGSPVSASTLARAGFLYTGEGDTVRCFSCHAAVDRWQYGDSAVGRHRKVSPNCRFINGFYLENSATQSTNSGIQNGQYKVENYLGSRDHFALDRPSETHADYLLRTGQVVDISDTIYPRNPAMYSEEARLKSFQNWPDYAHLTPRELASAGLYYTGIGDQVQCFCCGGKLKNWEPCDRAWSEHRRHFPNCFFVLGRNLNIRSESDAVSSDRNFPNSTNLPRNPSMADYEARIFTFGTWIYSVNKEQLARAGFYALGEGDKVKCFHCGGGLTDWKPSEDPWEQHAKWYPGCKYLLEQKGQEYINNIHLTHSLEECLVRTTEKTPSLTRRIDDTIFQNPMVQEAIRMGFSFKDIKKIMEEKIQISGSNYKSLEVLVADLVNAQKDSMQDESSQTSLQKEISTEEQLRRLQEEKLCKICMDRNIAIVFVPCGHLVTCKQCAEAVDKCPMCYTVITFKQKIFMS

On to `COC(=O)C1=C(C)N(Cc2ccccc2)c2c(C(=O)OC)c(C(=O)OC)c(C(=O)OC)c(=O)n2[C@@H]1c1ccccc1`, for which the z-score in assay [1] was 1.23; in assay [2], -1.71 (inactive); in assay [3], -0.364 (inactive); in [5], -1.05 (inactive); in assay [6] it was -0.0311 (inactive); in assay [7], 0.0198 (inactive). The compound further registered a z-score in [8] of 0.512. For the same compound, the composite z-score is 0.295 (inactive) in assay [4] and -0.0841 in assay [9].
As for `C=CCC1=C[C@H]2[C@H]([C@@H]3C=C[C@]2(CC=C)C(=O)[C@]32CO2)[C@@]2(CO2)C1=O`, the z-score in assay [1] is 0.177; in assay [2], -15.3 (active); in assay [3], -1.92 (inactive); in assay [5] it was -0.763 (inactive); in assay [6], 2.57 (inactive); in assay [7] it was 1.51 (inactive). For the same compound, the z-score in assay [8] is -1.12. The values for the composite z-score in assay [4] and in assay [9] were -0.491 (inactive) and 0.147, respectively.
With `Cc1ccc(S(=O)(=O)N[C@H]2COC(=O)CC=C[C@H](C)COC(=O)N[C@@H](C)C(=O)CC=C[C@@H]2C)cc1`, the z-score in assay [1] is 0.115; in assay [2] it was -0.949 (inactive); in assay [3], 1.71 (inactive); in assay [5] it was -0.698 (inactive); in [6], 0.583 (inactive); in assay [7], 0.286 (inactive). Besides, the z-score in [8] turned out to be 1.06. The composite z-score in [4] was 0.32 (inactive); in [9], -0.0282.
As for `C=C(COC)/C(=C/C[C@H](OC(C)=O)c1ccc(OCCO)cc1)c1cnc2ccccc2c1`, the z-score is 0.807 in assay [1]; -0.229 (inactive) in assay [2]; 1.03 (inactive) in assay [3]; 1.65 (inactive) in assay [5]; 1.2 (inactive) in assay [6]; 0.805 (inactive) in [7]. In addition, the z-score in [8] is 1.03. Further, the composite z-score in assay [4] is -2.82 (inactive); in assay [9], -0.102.
Turning to `CCN1C(C)=C(C(=O)OC)[C@@H](c2ccccc2)N2C(=O)[C@](O)(C(=O)OC)[C@@H](c3ccccc3)C(C(=O)c3ccccc3)=C12`, the z-score was 2.22 in assay [1]; -3.46 (inactive) in [2]; 1.06 (inactive) in assay [3]; -0.785 (inactive) in assay [5]; 1.55 (inactive) in assay [6]; 1.39 (inactive) in [7]. In [8], this compound showed a z-score of 1.57. The composite z-score was 0.208 (inactive) in assay [4] and -0.101 in assay [9].
For the compound `C=C(COC)/C(=C/C[C@@H](OC(C)=O)c1cccc(OCCO)c1)c1cc(C(=O)OC)ccc1OC`, the z-score in [1] was 1.21; in assay [2] it was -1.57 (inactive); in assay [3] it was 0.49 (inactive); in [5] it was -0.489 (inactive); in [6] it was 2.1 (inactive); in assay [7], 1.47 (inactive). Moreover, the z-score in assay [8] came out at 0.938. For the same compound, the composite z-score was -0.733 (inactive) in assay [4] and 0.155 in assay [9].
In the case of `COc1ccc(CCNC(=O)[C@@]2(c3ccc([N+](=O)[O-])cc3)CC(=O)N(C(C)C)[C@@H]2c2ccc(CO)cc2)cc1`, the z-score was 0.483 in [1]; -1.12 (inactive) in assay [2]; 1.56 (inactive) in assay [3]; -1.28 (inactive) in assay [5]; 0.793 (inactive) in assay [6]; 0.479 (inactive) in assay [7]. Besides, the z-score in assay [8] worked out at 1.19. In addition, the composite z-score was -0.704 (inactive) in assay [4] and -0.154 in assay [9].
With `CCOC(=O)C[C@H]1[C@H](OC(=O)c2cc3ccccc3oc2=O)[C@@H](NC(=O)c2ccc3ccccc3c2)c2cc(OCCCO)ccc2N1C(=O)c1ccc2ccccc2n1`, the z-score in assay [1] was 0.272; in assay [2] it was -2.13 (inactive); in assay [3], 0.0578 (inactive); in [5] it was -1.06 (inactive); in assay [6], 2.52 (inactive); in assay [7], 1.23 (inactive). Moreover, the z-score in assay [8] is -0.536. The composite z-score is -0.172 (inactive) in [4] and -0.0454 in [9].
On to `Cc1ccc(N2C(=O)c3ccccc3[C@](C)(C(=O)O)[C@@H]2c2ccc(CO)cc2)nc1`, for which the z-score in assay [1] was 0.522; in assay [2], -0.0489 (inactive); in [3], 1.28 (inactive); in assay [5], 0.826 (inactive); in assay [6] it was 0.826 (inactive); in [7], 0.396 (inactive). This compound also gave a z-score in assay [8] of 1.27. The composite z-score in assay [4] was 0.217 (inactive); in [9], -0.0641.
As for `C/C(=N\O)C(=O)NCCCCCNC(=O)OCc1ccccc1`, the z-score in [1] is 1.09; in assay [2], -2.13 (inactive); in assay [3], -0.158 (inactive); in assay [5] it was -0.608 (inactive); in assay [6], 2.59 (inactive); in assay [7] it was 1.43 (inactive). In addition, the z-score in [8] amounted to 0.73. The composite z-score in [4] is -0.4 (inactive); in assay [9], -0.258.
As for `CO[C@H]1COC(=O)[C@H](Cc2ccccc2)NC(=O)CC=C[C@@H](C)[C@H](OC)COC(=O)CC=C[C@@H]1C`, the z-score in assay [1] was 0.471; in assay [2], -1.43 (inactive); in assay [3] it was 0.0446 (inactive); in assay [5] it was -1.06 (inactive); in assay [6], 0.373 (inactive); in assay [7] it was 0.53 (inactive). The same compound came in with a z-score in assay [8] of 0.562. In addition, the composite z-score in assay [4] was 0.0048 (inactive); in assay [9] it was 0.0525.

(Values after PubChem BioAssay.)
